Screening results: PubChem, several laboratories
BoNT F protease: BoNT/F light chain protease inhibitors, primary screen, biochemical, flow cytometry, MLPCN library | AID 588497, 2011 | inhibition, % at 10 µM | 0.22% of 360,000 active | Multiplex microsphere protease cleavage assay | Botulinum neurotoxin type F light chain protease (Clostridium botulinum); in the data active means inhibition above about 35%, passing the limit was not always enough; inconclusive means no clear call, values can overlap the other calls
BoNT A protease: BoNT/A light chain protease inhibitors, primary screen, biochemical, flow cytometry, MLPCN library | Botulinum neurotoxin type A light chain protease (Clostridium botulinum A str. ATCC 3502) | multiplex microsphere protease substrate cleavage | AID 588499, 2011 | 0.17% of 360,000 active | inhibition, % at 10 µM
MazF activator: activators of E. coli MazEF toxin-antitoxin RNase, primary screen, biochemical, fluorescence, uHTS; Endoribonuclease toxin MazF (Escherichia coli (strain K12)), P0AE70; FAM/BHQ RNA-DNA oligo cleavage fluorescence, 5 h; activation, % at 20 µM; 0.32% of 350,000 active; AID 504720, 2011; in the data active means activation above about 50%
Target sequence (P0AE70 whole entry, looked up): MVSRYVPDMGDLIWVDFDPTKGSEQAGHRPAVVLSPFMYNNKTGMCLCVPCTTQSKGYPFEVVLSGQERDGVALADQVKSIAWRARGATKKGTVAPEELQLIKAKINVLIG
DUSP3 inh: VHR1 phosphatase inhibitors, primary screen, biochemical, absorbance, uHTS; recombinant VHR phosphatase, pNPP absorbance; inhibition, % at 13.3 µM; 0.52% of 290,000 active; in the data active means inhibition above about 50%
Target sequence (P51452 whole entry, looked up): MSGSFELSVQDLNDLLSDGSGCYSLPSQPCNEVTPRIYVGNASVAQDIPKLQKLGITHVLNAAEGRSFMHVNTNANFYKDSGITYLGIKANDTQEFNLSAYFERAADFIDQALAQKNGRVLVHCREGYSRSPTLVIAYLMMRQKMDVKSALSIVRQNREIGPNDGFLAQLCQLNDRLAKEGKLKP
Autofluor counter: compound fluorescence in toxin protease inhibitor counterscreen. compound autofluorescence counterscreen, microsphere flow cytometry; stronger effect = higher value. fluorescence intensity (concentration not given with the values). 3.1% of 360,000 active. AID 624483; in the data active means fluorescence intensity above about 16000; inconclusive means no clear call, values can overlap the other calls
Anthrax LF inh2: Bacillus anthracis LF protease inhibitors, primary screen, biochemical, multiplex microsphere, MLPCN library; 0.12% of 360,000 active; multiplex microsphere protease cleavage assay; Lethal factor (Bacillus anthracis), P15917; inhibition, % at 10 µM; AID 588501, 2011
Numbers stand for hits; – = inactive; ? = inconclusive; · = no result shown. An excerpt weighted towards active compounds, which were near 4.1% of everything screened. Unless noted, no stated cut-off is given here; in the data, active means inhibition above about 30%; inconclusive means no clear call, values can overlap the other calls; inactive means below that.

SMILES	BoNT F protease	BoNT A protease	MazF activator	DUSP3 inh	Autofluor counter	Anthrax LF inh2
CC(C)Cc1cc(C(=O)O)c2ccccc2n1	–	–	–	·	18252	–
NC(=O)C1CCN(c2ncccc2[N+](=O)[O-])CC1	–	–	–	–	?	–
CS(=O)(=O)N1CCN(c2ccc(Cl)cc2[N+](=O)[O-])CC1	–	–	–	–	–	–
Cc1ccc(S(=O)(=O)NCCNC(=O)N2CCOCC2)cc1	–	–	–	–	21580	–
Cc1cccc(OCCC(=O)NCC(c2ccco2)N2CCCCC2)c1 (stereo not drawn)	–	?	–	–	20481	–
CC(=O)Oc1ccc2c(c1)Oc1cc(OC(C)=O)ccc1C21OC(=O)c2ccccc21	–	–	·	–	17180	–
COc1ccc(/C=C2/CCCC(C(=O)C(F)(F)F)=C2O)cc1OC	?	–	211	–	–	–
COCCn1c(SCC(=O)Nc2sc(C)c(C)c2C#N)nnc1-c1ccc(OC)cc1	–	–	–	–	22774	–
C/C(CC(=O)Nc1cc(C)ccn1)=N\NC(=O)c1cccc(F)c1	–	–	–	52	–	–
CCN(CC)C(=O)CSc1nnc(CCN)o1	–	–	–	–	23987	–
c1ccc(COc2ccc(CNCc3cccs3)cc2)cc1	–	–	–	–	20591	–
O=C(CSc1nnc(-c2cccnc2)n1Cc1ccccc1)N1CCOCC1	–	?	–	–	24649	–
CN1OC[C@@H]2CN(C(=S)NCCc3ccccc3)[C@H](c3ccc(N4CCCCC4)cc3)C[C@@H]21	–	–	·	·	–	–
CC12CC3CC(C)(C1)CC(C(=O)NC1=NCCS1)(C3)C2	–	–	–	–	–	–
COc1cc(C(=O)NNC(=O)COc2ccccc2Cl)ccc1OCC(=O)N1CCOCC1	·	·	–	·	·	·
CCc1cn(S(=O)(=O)c2ccccc2OC)nc1N	–	–	–	–	–	–
COc1ccc(S(=O)(=O)NCCOc2ccccc2)cc1OC	–	–	–	–	22108	–
O=C(CSc1nnc(-c2cccnc2)n1Cc1ccco1)Nc1nc(-c2ccc(F)cc2)cs1	–	–	–	–	20486	–
CCCCN(C=O)c1c(CC)nc2ccc(C(=O)NCCN(C)C)cn12	–	–	·	·	–	–
COc1cccc(CC(=O)Nc2ccc(F)c(S(=O)(=O)N3CCOCC3)c2)c1	–	–	–	·	–	–
O=C(Cc1c[nH]c2ccccc12)N1CCN(S(=O)(=O)c2cccc(Cl)c2Cl)CC1	–	–	–	·	–	–
O=C(NC(=O)c1ccc(F)cc1)Nc1nc(-c2cccs2)cc(C(F)(F)F)n1	–	–	94	–	–	–
Clc1ccc(CSc2nnc(-c3c[nH]c4ccccc34)o2)cc1	–	–	–	–	–	–
CCN(CC)S(=O)(=O)c1csc(C(=O)OCC(=O)c2ccccc2)c1	–	–	–	–	17304	–
COc1ccccc1NC(=O)c1c(Nc2ccccc2C)sc(C(=O)Nc2cccc(Cl)c2)c1N	–	–	–	–	–	–
SMILES	BoNT F protease	BoNT A protease	MazF activator	DUSP3 inh	Autofluor counter	Anthrax LF inh2
Cn1cc(CN2CCN(c3ccccc3)CC2)c2ccccc21	–	–	–	–	21941	–
Cc1c(C(=O)NCc2ccccc2)oc2c1C(=O)CCC2	–	–	–	–	–	–
CCC(C)C(=O)Nc1cc(Cl)ccc1C(=O)O (stereo not drawn)	–	–	–	–	–	–
Cc1cccc(C)c1NC(=O)C1c2ccccc2OCC(=O)N1Cc1cccnc1 (stereo not drawn)	–	–	·	·	–	–
CCOCCNC(=O)c1ccccc1C(=O)NCCOCC	–	–	–	–	17947	–
Cc1ccc(CNc2ncnc3c2cnn3-c2ccccc2)cc1	–	–	–	–	16965	–
O=C(NN=C1CCCC1)c1ccc(O)cc1	–	–	–	–	–	–
